Our source for the max response values is PubChem BioAssay AID2314 (National Center for Advancing Translational Sciences (NCATS), 2010).

Screen size: about 300,000 compounds; about 37,000 (12%) were called active. No stated cut-off is given here; in the data, active means max response mostly above about 13% (no sharp cut-off); inactive means mostly below about 14%. The entries come from a sample that favours actives as a whole.

A short description of the test: Cycloheximide Counterscreen for Small Molecule Inhibitors of Shiga Toxin. Further: read at 38.3 µM for the half of the compounds with a filed dose; 0% is about no effect. To be noted: cell reporter, cycloheximide protein synthesis inhibition counterscreen; stronger effect = higher value. On the technique in general: Counterscreens check selectivity or assay interference.
In the case of `CC(NC(=O)CCC(=O)N1CCN(S(=O)(=O)c2ccc(Cl)cc2)CC1)c1ccccc1` (stereo not given), the max response was 4.89% (inactive).
In the case of `Cc1csc2ncc(C(=O)N(Cc3ccccc3)c3ccccn3)c(=O)n12` it was -6.72% (inactive); in that of `CCC(=O)N(Cc1cc2ccccc2[nH]c1=O)c1ccc(OC)cc1`, -1.99% (inactive).
In the case of `COc1ccc(C(=O)NCCNc2ccc([N+](=O)[O-])cn2)cc1` it was 4.73% (inactive); in that of `COc1cccc(OCCCN2CCCCCC2)c1`, 10.5% (inactive).
As to `NC(=O)C1CC(=O)N(c2ccc(OCC(=O)NCc3ccccc3)cc2)C1` (stereo not given), the max response was -2.39% (inactive).
For `CC(=O)Nc1ccc(NC(=O)C(C)OC(=O)c2ccccc2C(=O)c2ccc(Cl)c([N+](=O)[O-])c2)cc1` (stereo not given) the value was 8.13% (inactive); for `Cc1cc(NC(=O)CSCc2ccccc2C)no1`, 12.4% (inactive).
For `CN1CCN(c2ccccc2NC(=O)COc2ccc(C3CCCCC3)cc2)CC1` the value was -1.31% (inactive).
In the case of `CCc1ccc(C(CNc2nc(C(F)(F)F)nc3ccccc23)N(C)C)cc1` (stereo not given) it was -6.3% (inactive); in that of `CC(=O)Nc1ccccc1NC(=O)c1cc(C)cc(C)c1`, -1.4% (inactive); in that of `O=C(Nc1ccn(Cc2ccccc2)n1)c1cccc(F)c1`, 39% (active).
Take `O=C1C=C(c2ccc(Cl)cc2)C(=O)N1Nc1ccccc1`: the max response was -6.32% (inactive).
For `Cc1nn(-c2ccccn2)c2c1C(c1ccncc1)C1=C(CC(C)(C)CC1=O)N2` (stereo not given) the value was -5.72% (inactive); for `CCNC(=O)CSc1nc(-c2ccccc2)cs1`, 44% (active).
With `Cc1nn(-c2ccccc2)c(CC(C)(C)C(=O)O)c1C(=O)O`, the max response is -4% (inactive).
For `CC(C)(C)C(=O)Nc1ccc(C(=O)N/N=C/c2ccccc2OC(=O)c2ccc(Cl)cc2Cl)cc1` the value was 3.79% (inactive); for `Cc1nc(N2CCOCC2)c2c(C)c(C(=O)Nc3ccc(C(F)(F)F)cc3)sc2n1`, -1.52% (inactive).
For `C/C(=N/NC(=O)c1ccc(NC(=O)c2ccc(F)cc2)cc1)c1ccccc1` the value was 11% (inactive).
In the case of `O=C(Nc1ccccc1Cl)O/N=C(/c1ccccc1)c1ccccn1` it was -2.08% (inactive).
Regarding `COc1ccc(/C=C(\C#N)c2c[nH]c3ccccc23)cc1`, the max response was 47.7% (active).
For `Cc1ccc(-c2noc(CSc3nnc(-c4cccs4)n3C)n2)cc1` the value was 5.33% (inactive); for `Nc1nonc1-n1nnc(C(=O)N/N=C/c2c[nH]c3ccccc23)c1-c1ccccc1`, 6.03% (inactive); for `CCC(CC)c1nnc(NC(=O)C2CCN(C(=O)c3ccco3)CC2)s1`, -2.36% (inactive).
For `C=CCn1c(SCC(=O)NCC2CCCO2)nc2sc(C)c(C)c2c1=O` (stereo not given) the value was -2.05% (inactive); for `Nc1nc(NCCCN2CCOCC2)nc(Nc2ccccc2)c1[N+](=O)[O-]`, -2.59% (inactive).
In the case of `O=C(Nc1ccc2ccccc2c1)/C(=C/c1cccc(Br)c1)NC(=O)c1ccco1` it was -5.2% (inactive); in that of `COc1ccc(N2C(=O)NC(NS(=O)(=O)c3ccc(Cl)cc3)(C(F)(F)F)C2=O)cc1` (stereo not given), -5.1% (inactive); in that of `CCCCCCC(=O)Nc1nc(C)c(-c2csc(Nc3cccc(OC)c3)n2)s1`, -1.06% (inactive).
On to `COC(=O)N/N=C/c1ccc(/C=N/NC(=O)OC)cc1`, for which the max response was -2.42% (inactive).
For `Cc1cccnc1CCNC(=O)C1CCC(=O)N(Cc2cccc(F)c2)C1` (stereo not given) the value was -2.2% (inactive); for `O=C(Oc1ccc([N+](=O)[O-])cc1)c1ccc(Cl)c(S(=O)(=O)N2CCCCC2)c1`, 7.89% (inactive); for `N#Cc1ccccc1NC(=O)COc1c(Br)cc(Br)c2cccnc12`, -3.08% (inactive).
As to `CC(=O)NC(=S)NNC(=O)c1ccc(Br)cc1`, the max response was 12.5% (inactive).
For `Cn1c(Cc2cccs2)nnc1SCC(=O)Nc1ccccc1` the value was -0.893% (inactive).
In the case of `N#Cc1ccc(-c2nc3cc(C#N)c(C#N)cc3nc2-c2ccccc2)cc1C#N` it was 18.4% (inactive); in that of `COc1ccc(C(=O)Nc2ccc(F)cc2F)cc1`, 28.7% (inactive); in that of `Cc1ccc(-c2noc(CCC(N)=O)n2)cc1`, 15.6% (active).
Take `CCc1ccc(NC(=O)CCNS(=O)(=O)c2cccs2)cc1`: the max response was 21.6% (active).
For `CN(Cc1nc2ccc(F)cc2[nH]1)Cc1nc(CC2CC2)no1` the value was -0.7% (inactive); for `O/N=C(\C[n+]1ccccc1)c1ccc(Br)cc1`, -6.18% (inactive); for `Cn1cccc1Cc1nnc(SCC(=O)NCc2ccc3c(c2)OCO3)n1CCc1ccccc1`, 1.14% (inactive).
For `Cc1ccccc1NC(=O)CN1C(=O)N/C(=C\c2cccn2-c2cccc(C(=O)O)c2)C1=O` the value was -9.3% (inactive); for `O=S(=O)(Cc1noc(-c2ccc(OC(F)(F)F)cc2)n1)c1ccc(F)cc1`, 22.3% (active).
In the case of `O=C(NCc1cccnc1)c1ccccc1NC(=O)c1c(F)cccc1F` it was 7.34% (inactive).
In the case of `CCCc1nnc(NC(=O)c2cccs2)s1`, the max response was 12.8% (active).
In the case of `COc1ccc(-c2c3c(=O)n(C)c(=O)n(C)c3cn2NC(C)=O)cc1`, the max response is -6.45% (inactive).
Turning to `S=C(Nc1ccc(Br)cc1)NC1CCN(Cc2ccccc2)CC1`, the max response is -1.87% (inactive).
In the case of `COc1ccc(NS(=O)(=O)c2ccc(N3CCN(CCO)CC3)c([N+](=O)[O-])c2)cc1` it was 1.31% (inactive).
For `CCc1nn(CCCC(=O)Nc2ccc(C)c(C)c2)c(=O)c2cc3occc3n12` the value was 0.415% (inactive).
In the case of `O=C(CC1C(=O)NCCN1CC(c1ccccc1)c1ccccc1)NCC1CCOCC1` (stereo not given) it was -4.31% (inactive); in that of `COC(=O)c1ccc(C23CC4(C2)[C@H](CN(Cc2cccnc2)[C@@H]4c2ccccc2)C3c2ccc(Cl)nc2)cc1` (stereo not given in full), -2.32% (inactive).
`c1ccc(-n2ncc3c2ncn2c(C4CCCCC4)nnc32)cc1`: the max response is -1.23% (inactive).
In the case of `Clc1ccc(-c2nnc(SCc3nc4ccccc4s3)o2)cc1`, the max response was 31.5% (active).
For `COCCCNC(=O)COc1cc(C)c(Cl)c(C)c1` the value was 5.62% (inactive); for `CCSc1nc2sc3c(c2c(=O)[nH]1)CC(C)(C)OC3`, 0.89% (inactive); for `COc1ccc(NC(=O)N2CCCC(c3nc(-c4ccc(F)cc4)no3)C2)cc1` (stereo not given), 27.8% (active).
For `O=C(Nc1nnc(C2CC2)s1)c1cc(Cl)sc1Cl` the value was 12.2% (active).
For `CCN(CC)CCCSc1nc2ccccc2s1` the value was 36% (active).
`COc1ccc(C(C(=O)NCc2ccccc2)N(Cc2cccs2)C(=O)c2cnccn2)cc1` (stereo not given): the max response was 0.798% (inactive).
